Test results reported in PubChem BioAssay (Tox21).
Calls of active or inactive are those of the source. Calls come from the whole dose curve; as a rule, active = well fitted curve in the direction sought with a large enough effect in the repeat runs; inconclusive = weak or mixed curves; inactive = flat fitted curve, though single readings scatter.
% is set by controls: 0 for no effect and ±100 for the full control effect.

Test: qHTS assay to test for compound auto fluorescence at 460 nm (blue) in HEK293 cell free culture (AID 720681)
Details: cell-free medium, autofluorescence 405/460 nm (blue); series mostly up to 91.3 µM; fluorescence, % of fluorescent control: at the top concentration
Description: U.S. Tox21 Program National Center for Advancing Translational Sciences [NCATS] NIH Chemical Genomics Center [NCGC] U.S. Environmental Protection Agency [EPA] National Institutes of Environmental Health Sciences [NIEHS] National Toxicology Program [NTP] U.S. Food and Drug Administration [FDA] Tox21 Assay Overview: Compound auto fluorescence often interferes with screening of the compound library against various biological targets and signaling pathways. Some of these compounds may have fluorophoric properties. Such properties may interfere with the assay outputs resulting in false positives and/or negatives. To decrease such complications and ensure the compound activities are relevant in terms of biological response, the Tox21 10K compound library was screened for auto fluorescence. From the fluorophores used as reporter signals in our screening assays, the auto fluorescence equivalencies of compounds against three fluorophores have been evaluated: Triamterene, Fluorescein and Rose Bengal sodium for blue, green and red fluorescence, respectively. The fluorescence intensities were measured using Excitation/Emission wavelengths at 405/460nm, 485/535nm and 540/590nm for blue, green and red labels, respectively. This assay includes the blue fluorescence data.
Tox21 Assay Protocol Summary: 5 uL of culture medium (DMEM containing 10% FBS) per well was dispensed into black wall/clear bottom 1536-well plates using a Multidrop Combi Dispenser (ThermoFisher Scientific, Waltham, MA). After 23 nL compound or DMSO vehicle was transferred into assay plate by a pintool work station (Kalypsys, San Diego, CA), fluorescence intensities in the assay plates were measured by an Envision (PerkinElmer, Shelton, CT) plate reader using three labels for measuring blue, green and red fluorescence at […] 460, 535 and 590nm respectively.
For Oc1cc(O)c(Cl)cc1Cl, the “fluorescence, % of fluorescent control” value was 0.107% [at 95.7 µM] (inactive).
In the case of [O]=[Bi], the fluorescence, % of fluorescent control is reported as -0.0523% [at 3.72 µM] (inactive).
For CO[C@@]12[C@H](COC(N)=O)C3=C(C(=O)C(C)=C(N)C3=O)N1C[C@@H]1N[C@@H]12, the “fluorescence, % of fluorescent control” value was 0.167% [at 46 µM] (inactive).
In the case of COCc1c(C(C)C)nc(C(C)C)c(/C=C/[C@@H](O)C[C@@H](O)CC(=O)O)c1-c1ccc(F)cc1, the “fluorescence, % of fluorescent control” value is reported as -0.1% [at 46 µM] (inactive).
With O=C(/C=C/c1ccccc1)OCCCc1ccccc1 the “fluorescence, % of fluorescent control” value was 0.127% (inactive).
With Cc1nc2ccccc2s1 the “fluorescence, % of fluorescent control” value was -0.102% (inactive).
With CCn1nc(C)c2c1C(=O)NCC(c1ccc(O)cc1)=N2 the “fluorescence, % of fluorescent control” value was 0.986% (inactive).
In the case of CC(=N\O)/C(C)=N/O, the “fluorescence, % of fluorescent control” value is reported as 0.0267% (inactive).
For CCCOC(=O)c1ccc(C(=O)OCCC)nc1, the “fluorescence, % of fluorescent control” value was -0.278% (inactive).
In the case of CN(C)C(=O)Nc1ccc(Oc2ccc(Cl)cc2)cc1, the “fluorescence, % of fluorescent control” value is reported as -0.0134% (inactive).
For OCC1CC=CCC1 (stereo not given), the “fluorescence, % of fluorescent control” value was -0.0015% (inactive).
For CCC(C)(O)CCC=C(C)C (stereo not given), the “fluorescence, % of fluorescent control” value was -0.0016% (inactive).
For N#C/C(=C1\SCC(c2ccccc2Cl)S1)n1ccnc1 (stereo not given), the “fluorescence, % of fluorescent control” value was 0.0135% [at 46 µM] (inactive).
For Cc1c(C(=O)NN2CCCCC2)nn(-c2ccc(Cl)cc2Cl)c1-c1ccc(Cl)cc1, the “fluorescence, % of fluorescent control” value was -0.0053% [at 46 µM] (inactive).
In the case of C=CC(=O)NCOCC(C)C, the “fluorescence, % of fluorescent control” value is reported as -0.0779% (inactive).
With NC(=O)N(O)[C@@H]1C=C[C@H](Oc2cccc(Oc3ccc(F)cc3)c2)C1 the “fluorescence, % of fluorescent control” value was 0.186% (inactive).
With OC/C(Br)=C(\Br)CO the “fluorescence, % of fluorescent control” value was 0.0893% (inactive).
For Nc1nc(Cl)nc2c1ncn2[C@@H]1O[C@H](CO)[C@@H](O)[C@@H]1F, the “fluorescence, % of fluorescent control” value was -0.0096% [at 46 µM] (inactive).
With OCCSc1ccccc1 the “fluorescence, % of fluorescent control” value was -0.0143% (inactive).
For CCOC(=O)CC(=O)C(=O)OCC, the “fluorescence, % of fluorescent control” value was 0.501% (inactive).
With CN1CCN(CCCN2c3ccccc3Sc3ccc(S(=O)(=O)N(C)C)cc32)CC1 the fluorescence, % of fluorescent control was 0.0966% [at 18.6 µM] (inactive).
In the case of C[N+]1(C)CCC(=C(c2ccccc2)c2ccccc2)CC1, the fluorescence, % of fluorescent control is reported as -0.269% [at 18.6 µM] (inactive).
For C=CC(C)(O)CCCC(C)CCCC(C)CCCC(C)C (stereo not given), the “fluorescence, % of fluorescent control” value was -0.0754% (inactive).
For O=[N+]([O-])c1cccc(S(=O)(=O)NCCNS(=O)(=O)c2cccc([N+](=O)[O-])c2)c1, the “fluorescence, % of fluorescent control” value was -0.102% [at 46 µM] (inactive).
In the case of CCN(CC)CCNC(=O)c1ccc(NC(C)=O)cc1, the “fluorescence, % of fluorescent control” value is reported as -0.222% [at 46 µM] (inactive).
In the case of COc1cc2c(N3CCN(C(=O)Nc4ccc(OC(C)C)cc4)CC3)ncnc2cc1OCCCN1CCCCC1, the “fluorescence, % of fluorescent control” value is reported as 0.131% [at 46 µM] (inactive).
For CC(C)C(=O)O, the “fluorescence, % of fluorescent control” value was -0.0529% (inactive).
In the case of Cc1oc(C)c(C(=O)Nc2ccccc2)c1C, the “fluorescence, % of fluorescent control” value is reported as 0.0839% (inactive).
In the case of Nc1nccs1, the Potency is reported as “inactive”.
With CC(=O)[C@H]1CC[C@H]2[C@@H]3C=CC4=CC(=O)CC[C@@]4(C)[C@@H]3CC[C@]12C the fluorescence, % of fluorescent control was -0.214% [at 18.6 µM] (inactive).
For COC(=O)Nc1nc2ccc(C(=O)c3cccs3)cc2[nH]1, the “fluorescence, % of fluorescent control” value was 0.242% [at 46 µM] (inactive).
With CC(C)=CC=O the “fluorescence, % of fluorescent control” value was 0.0888% [at 95.7 µM] (inactive).
With O=C(O)Cc1ccc(-c2ccccc2)cc1 the fluorescence, % of fluorescent control was 0% [at 18.6 µM] (inactive).
With CCCCOC(=O)CCS the “fluorescence, % of fluorescent control” value was 0.0597% (inactive).
For O=S1OCCO1, the “fluorescence, % of fluorescent control” value was 0.0212% [at 95.7 µM] (inactive).
With Cc1cnc(C)c(C)n1 the “fluorescence, % of fluorescent control” value was 0.0223% [at 95.7 µM] (inactive).
In the case of CCOC(=O)/C=C/C(=O)O, the “fluorescence, % of fluorescent control” value is reported as -0.187% (inactive).
For COC(=O)CC(=O)C(C)(C)C, the “fluorescence, % of fluorescent control” value was 0.0869% (inactive).
For CO[C@H]1O[C@H](CO)[C@@H](O)[C@H](O)[C@H]1O, the “fluorescence, % of fluorescent control” value was -0.0669% (inactive).
In the case of CCCCCCCCCCCC[N+](C)(C)CC(=O)[O-], the “fluorescence, % of fluorescent control” value is reported as -0.0213% (inactive).
